Source: PubChem BioAssay (National Center for Advancing Translational Sciences (NCATS))
Only some compounds are listed: those with a hit (about 2.7% of all), similar ones and a draw of the others.
RXFP1 agonist = agonists of human relaxin receptor RXFP1; Q9HBX9; HEK293T-RXFP1 cAMP TR-FRET, 30 min; response scale: percent of porcine relaxin response, buffer zero; Potency, µM (doses to about 57.5 µM), actives largely listed as activators; 370,000 compounds, 0.3% hits; AID 2676; active = well fitted activation curve with a large enough effect; inconclusive = small, poorly fitted or top-dose-only effect; note: nearly all actives have a fitted effect of over 60% in size
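Agonist response is measured as cAMP accumulation in an RXFP1-transfected HEK293T line under PDE4 inhibition. Values are scaled between buffer-only and 29 nM porcine relaxin, and EC50s come from standard Hill equation fits.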
ClpP mod = qHTS Assay for Activators of ClpP. ATP-dependent Clp protease proteolytic subunit (Bacillus subtilis (strain 168)), P80244. purified B. subtilis ClpP, FRET peptide cleavage, 20 min. Potency, µM (series often up to 57.5 µM). 340,000 compounds, 1.9% hits. AID 651965, 2013; active = well fitted falling curve with a large enough effect; inconclusive = small, poorly fitted or top-dose-only effect; inactive = no such curve, though single readings can be large or run the other way; note: the source files actives as falling curves though it sought activators and does not explain the sign; nearly all actives have a fitted effect of over 65% in size
Target sequence (P80244 whole entry, looked up): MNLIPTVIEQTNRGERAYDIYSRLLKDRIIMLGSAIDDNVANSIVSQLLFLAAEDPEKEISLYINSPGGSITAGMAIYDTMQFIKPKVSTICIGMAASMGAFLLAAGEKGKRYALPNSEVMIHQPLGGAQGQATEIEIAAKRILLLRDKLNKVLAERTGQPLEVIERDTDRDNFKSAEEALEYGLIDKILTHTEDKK
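FRET quenching reversal measured ClpP activation: 10 microg/mL B. subtilis ClpP at pH 8 with the FRET-FV decapeptide, read at 430 nm after 320 nm excitation. The 20-min minus 0-min signal was scaled between DMSO/no-enzyme wells and ADEP (5.8 microM final).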
Akt phos inh = inhibitors of Akt phosphorylation; Neuro2A IGF-stimulated pAkt S473 HTRF, 20 min; hits give low values; activity change, % for hits at 50 µM; 360,000 compounds, 0.32% hits; in the data active = activity change below about -80%; inconclusive = mostly about -51% to -80%
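Neuro2A cells (4,500/well, DMEM with 0.5% FBS) were treated with compound at a single 50 µM final concentration, stimulated with 6 nM IGF for 20 min at 37 °C, and lysed. Phospho-Akt Ser473 was read by HTRF as 665/615 ratio ×10^4.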
gsp ag = gsp mutant agonism; gsp mutant cells, cAMP HTRF, 30 min; 340,000 compounds, 0.13% hits; Potency, µM (series often up to 76.9 µM), actives largely listed as activators; active = well fitted activation curve with a large enough effect; inconclusive = small, poorly fitted or top-dose-only effect, or another doubt; inactive = no such curve, though single readings can be large or run the other way; cell line not stated here;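 note: phosphodiesterase inhibitor Ro 20-1724 added with compounds to block cAMP breakdown; nearly all actives have a fitted effect of over 60% in size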
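Cells in DMEM/10% FBS with G418 were pretreated with compounds in DMSO plus […] (300 uM stock) for 30 min at 37C. cAMP was measured by HTRF (cAMP-d2 plus anti-cAMP antibody-K) after 30 min at room temperature.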
RXFP1 antag = antagonists of human relaxin receptor RXFP1; HEK293-RXFP1, relaxin-stimulated cAMP HTRF, 30 min; hits give low values; Q9HBX9; activity change, negative = inhibition, % at 57.5 µM; 350,000 compounds, 0.59% hits;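 active = activity change of -60% or lower, but not beyond a set lower limit; inconclusive = change between -60% and -40%, or beyond the set limit; inactive = change above -40%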
gsp antagonist = antagonizes gsp, the McCune-Albright syndrome mutation; gsp-mutant cells, cAMP HTRF, 30 min; Potency, µM (doses to about 76.9 µM), most hits filed as inhibitors; AID 624288; 340,000 compounds, 0.4% hits; calls by dose curve; cell line not stated here;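 note: intracellular cAMP measured with PDE inhibitor Ro 20-1724 present during compound exposure; nearly all actives have a fitted effect of over 65% in size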
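Cells in G418 medium, seeded 16-24 h, 37C; buffer exchange to DPBS + 1 mM CaCl2, 0.5 mM MgCl2, 0.05% BSA; cpds in DMSO + […] (300 uM stock), 30 min 37C; HTRF cAMP detection.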
Hits are given with their value; – = inactive; ? = inconclusive; · = not tested or not shown; [ ] = remark or other dose.

SMILES | RXFP1 agonist | ClpP mod | Akt phos inh | gsp ag | RXFP1 antag | gsp antagonist
CCOC(=O)[C@@H]1[C@H]2COc3ccc(Br)cc3[C@H]2N2C(=O)N(c3cccc(Cl)c3)C(=O)[C@]12C | – | – | – | ? | · | –
COc1cccc(Oc2cncnc2-c2ccc(OC)cc2O)c1 | – | – | – | – | – | 28µM
Cc1ccc(C)c(NC(=O)Cn2c(=O)n(Cc3ccccc3)c(=O)c3oc4ccccc4c32)c1 | – | – | · | · | – | ·
CCOC(=O)c1cc(-c2ccc(OC)cc2)nn1-c1ccc(C(=O)O)cc1 | – | – | – | – | – | 35µM
CCc1ccc(NC(=O)C(=O)NNC(=O)c2ccc(OC)cc2)cc1 | – | · | – | –[15.4 µM] | – | –
COc1ccc(-c2cc(C(F)(F)F)nc(SCC(=O)Nc3ccc(O)cc3)n2)cc1OC | – | – | · | · | · | ·
CSCCC(NC(=O)c1cccc(C)c1)C(=O)Nc1sccc1C(N)=O (stereo not given) | – | · | – | – | – | –
CC(=O)c1ccccc1OCCOCCOCCOc1ccccc1C(C)=O | – | 0.89µM | – | –[15.4 µM] | – | –
COc1cc(C2c3c(-c4ccccc4O)n[nH]c3C(=O)N2Cc2ccco2)ccc1OCC(C)C (stereo not given) | – | – | · | · | -67.9 | ·
COc1ccc(CCC(=O)OCC(=O)Nc2sccc2C#N)cc1 | · | · | – | – | – | –
CCOc1cc(CNC(=O)c2ccc3c(c2)N(C)C(=O)C2CCCCN32)cc(OCC)c1OCC (stereo not given) | – | – | · | · | – | ·
Cc1cccc(-c2nc(SCc3cc(=O)c4c(C)cc(C)cc4[nH]3)n[nH]2)c1 | – | – | · | · | -69.9 | ·
C=CCn1c(COc2cccc3ccc(C)nc23)nnc1SCC(=O)OC | – | 28µM | – | – | – | –
Cc1cccc(-c2nn3c(=O)cc(CN4CCN(C(=O)c5ccccc5Br)CC4)nc3s2)c1 | – | – | · | · | · | ·
Cc1ccc(C(=O)Nc2cc3c(cc2C)n(C)c(=O)c(=O)n3C)cc1 | – | – | · | · | – | ·
CCCN(CC1CC1)C(=O)COc1ccccc1C(=O)NCc1ccccc1 | – | – | -110.0% | – | – | ?
Cc1c(C(=O)NCc2ccc3c(c2)OCO3)oc2ccc(S(=O)(=O)N3CCC(C)CC3)cc12 | – | – | – | – | – | –
COc1cccc(NC(=O)CCC2CCN(C(=O)C3CC=CCC3)CC2)c1 (stereo not given) | – | – | – | – | – | –
CC(C)OC1=CC(=O)OC(c2cccc(Cl)c2)C1 (stereo not given) | · | – | – | · | · | ·
COC(=O)c1c(-c2ccc(Cl)cc2)noc1N1CCN(c2cccc(C(F)(F)F)c2)CC1 | – | – | · | · | – | ·
CSc1nc(C)cc(/C=C\c2ccccc2)c1C#N | – | 28µM | – | – | – | –
O=C(c1ccncc1)N1CCN(C2CCC(c3ccccc3)CC2)CC1 (stereo not given) | – | · | – | – | -64 | –
O=C(NCc1ccccn1)C1CCCN(Cc2cnn(-c3ccccc3)c2-n2cccc2)C1 (stereo not given) | – | – | -98% | – | – | –
CCOC(=O)Cn1nnc(-c2ccccc2)n1 | – | – | – | – | – | –
CCN(CC)Cc1c(O)ccc2c(=O)c(-c3ccc4c(c3)OCCO4)coc12 | – | 28µM | · | – | – | –
SMILES | RXFP1 agonist | ClpP mod | Akt phos inh | gsp ag | RXFP1 antag | gsp antagonist
CN(c1cccc(NC(=O)c2ccc(Cl)c(S(=O)(=O)Nc3ccccc3)c2)c1)S(C)(=O)=O | – | – | – | – | – | 8.91µM
CCCCn1c(=O)nc2n(-c3ccccc3C)c3ccccc3cc-2c1=O | – | 18µM | – | – | · | ?
COc1ccccc1NC(=O)c1nc(S(=O)(=O)Cc2ccccc2)ncc1Cl | – | · | – | –[15.4 µM] | ? | –
COc1ccc(Oc2c(C)oc3c(CN4CCOCC4)c(O)ccc3c2=O)cc1 | – | 31.6µM | – | – | – | –
CN(C)c1ccc(-c2noc(C3CCN(S(=O)(=O)c4ccc(C(=O)O)cc4)CC3)n2)cc1 | · | – | – | – | – | –
Cc1cc(C(=O)CSc2nc3ccccc3[nH]2)c(C)n1CC1CCCO1 (stereo not given) | – | – | – | – | – | 31.6µM
O=C(c1ccc2c(c1)OCO2)N(c1ccc(Br)cc1)C1C=CS(=O)(=O)C1 (stereo not given) | – | – | – | – | – | –
C=C1N(C)c2cc([N+](=O)[O-])c(N)cc2C1(C)C | – | · | – | –[15.4 µM] | -71 | 28µM
N#Cc1ccc2c(c1)nc1ccccn12 | – | · | – | –[15.4 µM] | – | –
CC(C)CC(=O)NCC(c1ccc2c(c1)OCO2)N1CCN(c2ccccc2)CC1 (stereo not given) | – | – | · | · | – | ·
